Several values for one entry are separate records, joined by “and”; a condition that tells them apart may be missing. Equal values may be shown once. The panel holds about 83,000 compounds, 20% with a hit somewhere; the sample as a whole holds those more often.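 Cells were grown in 96-well plates and exposed to the test compound at a single concentration for 48 hours; results are reported as percent growth, with values below 10 considered active.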 Activity calls are given as the source filed them.
How the values were obtained:
Test in all cases: NCI-60 one-dose screen, 48 h (100 = growth as untreated, 0 = no growth, -100 = all killed)
MOLT-4 leukemia = conditions: 10 µM
SR leukemia = conditions: 10 µM
RPMI-8226 leukemia = conditions: 10 µM
OVCAR-8 ovarian = conditions: 10 µM
OVCAR-5 ovarian = conditions: 10 µM
OVCAR-4 ovarian = conditions: 10 µM
SK-OV-3 ovarian = conditions: 10 µM
IGROV1 ovarian = conditions: 10 µM
OVCAR-3 ovarian = conditions: 10 µM
HS 578T breast = conditions: 10 µM
NCI/ADR-RES ovarian = conditions: 10 µM
MDA-MB-435 melanoma = conditions: 10 µM
SW-620 colon = conditions: 10 µM
MCF7 breast = conditions: 10 µM unless noted
HCT-116 colon = conditions: 10 µM
KM12 colon = conditions: 10 µM
HCC-2998 colon = conditions: 10 µM
T-47D breast = conditions: 10 µM
BT-549 breast = conditions: 10 µM

Row | Compound | growth (MOLT-4 leukemia) | growth (SR leukemia) | growth (RPMI-8226 leukemia) | growth (OVCAR-8 ovarian) | growth (OVCAR-5 ovarian) | growth (OVCAR-4 ovarian) | growth (SK-OV-3 ovarian) | growth (IGROV1 ovarian) | growth (OVCAR-3 ovarian) | growth (HS 578T breast) | growth (NCI/ADR-RES ovarian) | growth (MDA-MB-435 melanoma) | growth (SW-620 colon) | growth (MCF7 breast) | growth (HCT-116 colon) | growth (KM12 colon) | growth (HCC-2998 colon) | growth (T-47D breast) | growth (BT-549 breast)
1 | O=[P+](O)c1ccccc1 | 107% (inactive) | 102% (inactive) | 98.6% (inactive) | 99.9% (inactive) | 108% (inactive) | 114% (inactive) | 101% (inactive) | 115% (inactive) | 109% (inactive) | 106% (inactive) | 106% (inactive) | 118% (inactive) | 106% (inactive) | 95.9% (inactive) | 100% (inactive) | 107% (inactive) | – | – | –
2 | O=C(CCl)Nc1ccc(Cl)cc1 | 32.8% (inactive) | 29.6% (inactive) | 60.4% (inactive) | 53.3% (inactive) | 53.5% (inactive) | 17.6% (inactive) | 85.8% (inactive) | -4.08% (active) | 0.0428% (active) | – | 68.3% (inactive) | 48.5% (inactive) | 39.7% (inactive) | – | 18.9% (inactive) | 67.8% (inactive) | 98.3% (inactive) | – | –
3 | CC(C)(C)OOC(=O)/C=C\C(=O)OOC(C)(C)C | 107% (inactive) | 93.5% (inactive) | 112% (inactive) | 97.4% (inactive) | 99.3% (inactive) | 104% (inactive) | 108% (inactive) | – | 113% (inactive) | 113% (inactive) | 109% (inactive) | 119% (inactive) | 98.7% (inactive) | 98.7% (inactive) | 106% (inactive) | 94.6% (inactive) | 104% (inactive) | 101% (inactive) | –
4 | COc1cc(/C=C\[N+](=O)[O-])ccc1O | 27% (inactive) and 79.2% (inactive) | 8.06% (active) and 40% (inactive) | -14.8% (active) and 27.5% (inactive) | 65.9% (inactive) and 93.9% (inactive) | 93.6% (inactive) and 105% (inactive) | 92.6% (inactive) and 113% (inactive) | 101% (inactive) and 97% (inactive) | 80.8% (inactive) and 75.4% (inactive) | 62.4% (inactive) and 71.5% (inactive) | 106% (inactive) and 94.5% (inactive) | 83.4% (inactive) and 98.4% (inactive) | 78.5% (inactive) and 51.3% (inactive) | 7.29% (active) and 67.5% (inactive) | – | 59.3% (inactive) and 32.9% (inactive) | 80.2% (inactive) and 77.4% (inactive) | 100% (inactive) and 83.1% (inactive) | – | 56% (inactive)
5 | O=S(=O)(F)c1ccc(Cl)cc1 | 105% (inactive) | 107% (inactive) | 97.9% (inactive) | 102% (inactive) | 113% (inactive) | 115% (inactive) | 104% (inactive) | 113% (inactive) | 108% (inactive) | – | 109% (inactive) | 108% (inactive) | 100% (inactive) | – | 106% (inactive) | 104% (inactive) | 83.2% (inactive) | 105% (inactive) | –
6 | C/C(=C\c1ccc(Cl)c(Cl)c1)[N+](=O)[O-] | 4.34% (active) and 79.2% (inactive) | 12.3% (inactive) and 88.6% (inactive) | -10.7% (active) and 91.3% (inactive) | 11.9% (inactive) and 90.8% (inactive) | 108% (inactive) and 104% (inactive) | -42.5% (active) and 114% (inactive) | 108% (inactive) and 96.6% (inactive) | -55.8% (active) and 111% (inactive) | -97.7% (active) and 107% (inactive) | 82.8% (inactive) and 103% (inactive) | 30.8% (inactive) and 93.2% (inactive) | 126% (inactive) | -89.1% (active) and 98.6% (inactive) | -85.1% (active) and 80.6% (inactive) | -91.5% (active) and 88.2% (inactive) | -35.5% (active) and 98.3% (inactive) | 99.6% (inactive) and 100% (inactive) | – | –
7 | CC(C)c1cc([N+](=O)[O-])cc([N+](=O)[O-])c1O | 98.2% (inactive) | 94.3% (inactive) | 116% (inactive) | 104% (inactive) | 107% (inactive) | 115% (inactive) | 100% (inactive) | 111% (inactive) | 105% (inactive) | 101% (inactive) | 97.3% (inactive) | 108% (inactive) | 100% (inactive) | – | 103% (inactive) | 88.1% (inactive) | 87.4% (inactive) | – | 96.4% (inactive)
8 | Cc1cc(C)c(C[N+](C)(C)C)c(C)c1C | 3.91% (active) | 7.44% (active) | -18.4% (active) | 6.43% (active) | 10.1% (inactive) | 8.09% (active) | 7.37% (active) | 7.5% (active) | 11.4% (inactive) | 0.977% (active) | 4.96% (active) | 9.06% (active) | 8.53% (active) | – | 7.93% (active) | 7.87% (active) | – | – | –
9 | Cc1cc([N+](=O)[O-])c2ccccc2[n+]1[O-] | -24.5% (active) | -10.2% (active) and -21.8% (active) | -23.6% (active) and -42.3% (active) | 9.55% (active) and -40.6% (active) | 20.9% (inactive) and 13.3% (inactive) | 84.1% (inactive) and 58.4% (inactive) | 7.72% (active) and 21.4% (inactive) | 46.8% (inactive) and 5.5% (active) | -32.2% (active) and -41% (active) | 8.5% (active) and -14.4% (active) | 7.18% (active) and 0.529% (active) | -53.1% (active) and -81.3% (active) | -10.5% (active) and -30% (active) | – | -26.4% (active) and 0.608% (active) | -40.8% (active) and -59.2% (active) | -67.8% (active) and -90.8% (active) | – | –
10 | COc1ccc2c(ccc3oc([N+](=O)[O-])cc32)c1 | -19% (active) | -9.5% (active) | 12.1% (inactive) | 0.0755% (active) | 9.85% (active) | 28.9% (inactive) | -12.6% (active) | – | -13.9% (active) | -7.73% (active) | 2.89% (active) | -77% (active) | 7.19% (active) | 6.64% (active) | 4.98% (active) | -5.99% (active) | -59.3% (active) | 15.3% (inactive) | –
11 | NC(=O)c1cc([N+](=O)[O-])c(Cl)c([N+](=O)[O-])c1 | -13.3% (active) | -3.5% (active) | -10.4% (active) | 85.1% (inactive) | 111% (inactive) | 71.8% (inactive) | 104% (inactive) | 102% (inactive) | -41.1% (active) | 106% (inactive) | 111% (inactive) | 109% (inactive) | -85.2% (active) | – | -79.3% (active) | 91.6% (inactive) | 109% (inactive) | – | –
12 | C/C1=C\[C@H](C)C[C@H](C)OC(=O)C[C@H](c2ccc(O)cc2)NC(=O)[C@@H](Cc2c(Br)[nH]c3ccccc23)N(C)C(=O)[C@H](C)NC(=O)[C@@H](C)C1 | 2.89% (active) | -3.88% (active) | -56.9% (active) | – | -35.1% (active) | -54.6% (active) | -20.9% (active) | -79.1% (active) | -44.9% (active) | -40.4% (active) | -21.9% (active) | -12.2% (active) | 6.45% (active) | – | 0.922% (active) | -4.41% (active) | -86.3% (active) | 4.52% (active) | -76.6% (active)
13 | C[CH2][Hg][S]c1ccccc1C(=O)O | 0.484% (active) | -5.7% (active) | -17.6% (active) | -98.1% (active) | – | -36.6% (active) | 21.1% (inactive) | 16.9% (inactive) | -100% (active) | -1.53% (active) | -13.9% (active) | -12.7% (active) | -87% (active) | -95.9% (active) | -88.9% (active) | 69.9% (inactive) | 59.8% (inactive) | – | –
14 | CC(=O)Nc1c2sscc-2n(C)c1=O | -58% (active) | -27.4% (active) | -51.8% (active) | – | -60.4% (active) | -96.4% (active) | -100% (active) | -88.4% (active) | -100% (active) | -57% (active) | -94.8% (active) | -93.7% (active) | -99% (active) | – | -100% (active) | -100% (active) | -100% (active) | – | –
15 | O=[N+]([O-])c1ccc(N2CCOCC2)c2c1no[n+]2[O-] | 3.12% (active) | – | -7.12% (active) | 28.1% (inactive) | 43.8% (inactive) | -6.35% (active) | 7.59% (active) | – | -34.3% (active) | 1.69% (active) | 16.3% (inactive) | 29.2% (inactive) | 3.22% (active) | 13.7% (inactive) | -25.9% (active) | -73.5% (active) | -49.1% (active) | – | –
16 | C[C@@H]1C[C@@H]([C@H](O)CC2CC(=O)NC(=O)C2)C(=O)[C@@H](C)C1 | 3.71% (active) | 13.8% (inactive) | – | 3.4% (active) | 8.45% (active) | 12.8% (inactive) | 10.9% (inactive) | 11.3% (inactive) | 4.14% (active) | 7.45% (active) | 0.354% (active) | 9.77% (active) | 8.04% (active) | – | 0.0527% (active) | 5.65% (active) | 2.14% (active) | – | 3.02% (active)
17 | O=C1C=Cc2ccccc2C1=O | 95.2% (inactive) | 61.8% (inactive) | 93.6% (inactive) | 87.9% (inactive) | 120% (inactive) | – | 71.9% (inactive) | 77.7% (inactive) | 96.9% (inactive) | 90.9% (inactive) | 93.8% (inactive) | 5.35% (active) | 50.5% (inactive) | – | 87.7% (inactive) | 110% (inactive) | 112% (inactive) | – | –

From PubChem BioAssay (NCI)
